# MITF inh = human MITF inhibition, primary screen | O75030 | AlphaScreen MITF homodimerization, bead proximity signal | inhibition, % at 2.6 µM | 650,000 tested, 0.91% active | AID 1259374; in the data active means inhibition above about 50%;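 further: 0% = vehicle wells with protein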
# TEAD-YAP inh = TEAD-YAP interaction inhibition; HEK-TIYL cells, TEAD-Gal4/YAP UAS-luciferase luminescence; inhibition, % at 9.12 µM; 640,000 tested, 1.4% active; AID 1259422; in the data active means inhibition above about 32%;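 further: 0% = median of test compound wells and 100% = reference inhibitor wells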
# GPR151 ag = human GPR151 activation; Q8TDV0; PathHunter beta-arrestin GPR151 cells, luminescence; activation, % at 11.2 µM; 650,000 tested, 1% active; in the data active means activation above about 4.9%;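 further: 0% = median of compound wells and 100% = cells with positive control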
# FBW7 activator = activators of human E3 ligase FBW7. Q969H0. AlphaScreen FBW7–phospho-cyclin E peptide binding, activator screen. normalized activity (activation), % at 26.1 µM. 650,000 tested, 0.13% active. AID 1259310; in the data active means normalized activity above about 1.9%;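 further: purified mutant Fbw7 with reduced substrate affinity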
# Numbers without * were called inactive. This is a sample that favours compounds with a hit; in the whole collection about 3.5% have one here.
SMILES,MITF inh,TEAD-YAP inh,GPR151 ag,FBW7 activator
CN1CCN(C(=S)C(=O)NCc2ccc3c(c2)OCO3)CC1,-6,5,2,0
Cc1ccc2c(c1)C(c1ccccc1)CC(C)N2C(=O)c1ccco1 (configuration not stated),-1,50*,0,0
Cc1cc(=O)oc2cc(Oc3ccc(S(=O)(=O)N4CCOCC4)cc3[N+](=O)[O-])ccc12,-1,1,2,0
COC(=O)CN1C(=O)S/C(=C/c2ccc(Br)cc2)C1=O,-9,-5,-1,0
N#Cc1ccccc1NC(=O)CSc1nnc(-c2ccccc2)o1,6,-14,2,0
COc1ccc(-c2nc(C(N)=O)c3[nH]c(=O)n(-c4ccccc4OC)c3n2)cc1OC,19,32*,1,0
CC(C)C(C(=O)O)N1C(=O)/C(=C/C=C/c2ccco2)SC1=S (configuration not stated),64*,-2,0,-1
CCC(=O)Nc1cc(-c2nc3cc(C(C)C)ccc3o2)ccc1Cl,-3,46*,0,0
COc1cc(/C=C(\C#N)c2nn(-c3ccccc3)c(N)c2C#N)c(Br)cc1OCc1ccc(Cl)cc1Cl,0,-8,0,0
O=C(CNc1ccc(I)cc1)N/N=C/c1ccccc1Cl,-1,-4,0,0
C=CCN(CC=C)Cc1cc(O)c(CN(CC=C)CC=C)cc1O,53*,-8,0,0
O=C(/C=C/Nc1ccc(I)cc1)c1cccs1,23,41*,0,0
CN(C)c1ccc(NC2=CC(=O)N(CCc3ccccc3)C2=O)cc1,2,3,2,0
CC1(CC(=O)N/N=C/C=C/c2ccccc2)OCCO1,-3,-22,1,0
CC(=O)Nc1ccccc1NS(=O)(=O)c1ccc2ccccc2c1,9,53*,1,1
CC(C)n1cnc2c(Nc3ccc(F)cc3)ncnc21,18,54*,-6,0
COc1cc(Sc2ccccc2[N+](=O)[O-])ccc1N,1,46*,-1,0
Fc1ccc(-c2nnc3ccc(NCCCN4CCN(Cc5ccccc5)CC4)nn23)cc1,0,-4,0,0
O=C1C(Cl)=C(Nc2cccc(O)c2)C(=O)N1c1ccccc1Cl,16,3,0,0
Cc1cccc(-n2ncc3c(N(C)C4CCCCC4)ncnc32)c1,-17,97*,1,0
Cc1nonc1C(=O)N/N=C/c1ccc(O)cc1O,82*,4,-8,-1
COCCCNC(=O)c1ccc(SCc2cccc(OC)c2OC)c([N+](=O)[O-])c1,4,61*,0,1
COc1cccc(Cn2c(NCc3ccco3)nc3c2c(=O)n(C)c(=O)n3C)c1,8,40*,1,0
N#CC1=C(N)Oc2cc3ccccc3cc2C1c1cccnc1 (configuration not stated),10,48*,-1,0
Oc1ccc(CCNc2ccnc(Nc3ccc(-n4ccnc4)cc3)n2)cc1,9,43*,3,0
SMILES,MITF inh,TEAD-YAP inh,GPR151 ag,FBW7 activator
O=C(Nc1cccc2ccc(-n3ccnc3)nc12)c1ccccc1Cl,2,9,1,2.3*
CCOC(=O)C1=C(C)Nc2nc(SC)nn2C1c1ccc(OC)cc1 (configuration not stated),8,3,2,0
COc1ccc(/C(O)=C2\C(=O)C(=O)N(c3ccccn3)C2c2cccnc2)cc1 (configuration not stated),-2,3,0,0
COc1cc(CC(=O)OCC(=O)c2ccc3c(c2)OCCO3)cc(OC)c1OC,-5,52*,2,0
CC(C)c1ccc(NS(=O)(=O)c2cccc3cnccc23)cc1,17,56*,0,0
CN(C)CCNc1nc(-c2ccc(C(C)(C)C)cc2)nc2ccccc12,9,37*,-1,0
O=C(NCc1ccccc1)C(c1cccs1)N(Cc1cccs1)C(=O)c1cnccn1 (configuration not stated),18,6,-1,0
CCOc1ccc(OCCOCCN2CCOCC2)cc1,49,3,-1,0
O=C1CSC(=O)N1Cc1c(Cl)cccc1Cl,19,14,0,2.2*
CC(C)Oc1ccc(/C=N/NC(=O)C(=O)NC2CCCCC2)cc1,-9,-6,1,0
